# Test results: the supplement of paper PMC6555819
# Assays:
# Test in all cases: PBM binding z-score (relative to random genomic background probes); higher = stronger binding; sequences stand for … in GC…GCGATTGACAGCGTAGAATGAAGG
# [1] = system: RARb homodimer (NR concentration 270 nM)
# Method in brief: (§1)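 Custom Agilent 4×180K protein-binding microarrays carried double-stranded probes, each with a 34-nt variable region. These regions held direct-repeat seeds, single-nucleotide variants, half-site ablations and random human genomic background sequences. Ligand-free nuclear receptor dimers were incubated on the arrays for 1 h, antibodies against each partner (one per run) detected binding, and scanned fluorescence was regression-normalized. Binding z-scores take the random background probes as reference.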
# [2] = system: RARg:RXRa (NR concentration 270 nM, RXRa partner concentration 90 nM)
# Method in brief: as §1
# [3] = system: RARg homodimer (NR concentration 270 nM)
# Method in brief: as §1
# [4] = system: RXRa DBDmut IVT, anti-RXR (DBD mutation: RXRa K156A/R161A, NR concentration 90 nM)
# Method in brief: as §1
# [5] = system: RXRa homodimer (NR concentration 180 nM)
# Method in brief: as §1
# [6] = system: THRa:RXRa (NR concentration 90 nM, RXRa partner concentration 90 nM)
# Method in brief: as §1
# [7] = system: THRa homodimer (NR concentration 90 nM)
# Method in brief: as §1
# [8] = system: VDR homodimer (NR concentration 270 nM)
# Method in brief: as §1
Sequence,PBM binding z-score [1],PBM binding z-score [2],PBM binding z-score [3],PBM binding z-score [4],PBM binding z-score [5],PBM binding z-score [6],PBM binding z-score [7],PBM binding z-score [8]
TCGAGTAGGTTCGTCGGGGCATTCAGCCAACATA,0.49,0.1,-0.361,2.31,0.365,0.871,0.192,2.33
TTACCAAGGTGAGCTGAGGTCGTTGGTCCAACTC,1.6,1.2,0.604,-0.219,1.34,4.45,2.2,2.56
CCTAGTTGGTCAGTAGGTCACACACCGGATATGA,3.59,3.58,3.25,0.459,2.79,2.1,1.32,1.29
ATCTCTAGGTAGAAGTTCAGTGAATCCCGAGGAT,1.2,0.74,0.979,0.251,0.602,0.355,-0.305,1.28
CCTACTGGGGCAGAAAGGTTACCATACCATCCGG,2.22,1.62,1.59,-1.01,1.56,0.807,-0.439,-0.187
GATACAGGGTCAGCTAGAGGCCAGAATATGGAAA,3.01,6.5,4.78,1.32,4.12,3.04,0.498,1
TTACCAAGGTGAAGCTCGTTGATCCCTCTGTAGA,0.199,0.159,-0.0803,-0.864,0.473,1.57,0.166,-0.835
TCTATTAGTTGATTAGGGCGACCGAAACAGCGGA,0.492,0.141,0.348,1.14,0.378,0.191,0.249,0.212
CCGACTGGGGCAAGGCTACCATAACGCACAGCCA,0.53,0.348,0.614,-0.842,0.0101,-0.203,-0.4,-0.136
GCGACTAGGGCAAAGCAGGTTACCATAAGGTTGG,0.924,0.573,1.01,-0.427,0.44,2.98,0.052,-0.405
CCGACTAGGTTATGGGGCATTCAGGCAACGGTGA,1.03,0.358,0.34,-0.142,0.666,0.586,0.24,0.126
CCTACTGCGCCATTCAGAGGTCATTGATCATATG,3.92,3.36,2.53,1.73,3.92,3.37,2.07,3.47
CAAACTAGGTCACAGAGGTCAGAGTCCGTGCGTA,5.34,6.58,7.37,3.02,6.43,4.37,2.49,4.93
CCTACAGGGCCAAAAAGGTCATTGATGCCGATAA,4.52,4.75,4.56,1.26,5.08,3.21,0.419,3.43
GCGACTGGGGCATCATCAGGTTACCATAACTTAA,1.15,0.589,0.679,0.291,0.302,2.31,1.31,0.0657
ATCTCTGGGTAAAGATAGTTCAGTGAATGCAAAT,1.1,0.61,0.989,-0.0472,0.123,0.544,-0.18,0.45
ATAGAAAGGTCGTGAGGTGAGTATACAGAAAGGC,3.32,4.4,4.01,1.32,5.4,3.48,1.99,1.31
TCTGCTAGGTCAACGATGGTCAGGTAATCTGCTA,3.36,4.2,5.52,1.12,3.11,3.09,1.34,-0.177
AGTCAAAGTTCACTAGGTAAGGTAAGATTCAGCT,3.88,4.78,6.02,4.18,3.95,2.51,1.03,3.36

Sequence,PBM binding z-score [1],PBM binding z-score [2],PBM binding z-score [3],PBM binding z-score [4],PBM binding z-score [5],PBM binding z-score [6],PBM binding z-score [7],PBM binding z-score [8]
TCTATTAGTTGAAGGGCGACCGACGAGTCCGTTT,0.596,0.105,-0.00665,1.84,0.439,0.0101,0.203,1.32
CCTCGGAGGACAACTGGAGGTCAGAGCTGCCAGA,3.7,4.12,4.11,0.362,2.22,2.7,1.3,1.48
CAAACTAGGTCACAGGTCAAAGTCGAGCCAACCA,4.27,5.97,5.55,2.31,6.18,3.97,2.07,2.12
ACAGACAGGCGAGTGAAGGTAACTCAGCTGGACG,-0.318,-0.0341,-0.0147,-0.699,0.296,0.0808,-0.312,-0.484
TCTCGGAGGACTCGAAGGTCAGAGCTTTCCAGAG,2.73,1.7,1.24,0.262,1.41,1.65,-0.0603,-0.0798
CTCGAAAGGTTGTGCTCAGGTGAGTATACCAAAC,0.954,1.31,0.452,0.56,0.825,2.84,0.886,0.0434
CTCGAAAGGTCGGTTGAGGTGGGTATACGGATAA,1.83,2.28,2.25,0.695,1.86,4.1,0.422,1.06
GTACCAAGGTGAATAAGTCGTTGATGAGTAGGCG,0.43,0.827,0.671,-0.0366,0.742,1.21,0.531,0.148
TCATATAGGTAGAAGGTGAAAGTCGGTGTGGTAA,1.02,0.662,0.283,2.05,1.18,0.699,0.397,0.453
TCTCGGAGGACACGAAGGTGAGAGCTTTCCAGAG,1.24,0.731,1.55,0.225,0.152,1.48,0.357,-0.501
GCTTACGGGCCAAAGGTTATAGCATGAATAGAAT,1.29,2.77,1.04,0.36,3.01,1.58,-0.515,-0.0468
TCTTGTAGATCAGCAGTTTAAGAAAGCTGGCCAA,-0.447,-0.29,-0.416,0.659,-0.0867,-0.138,-0.319,0.0603
TCTTGTAGATCAAAGGTGAAGAAAGCCGAAGCCT,0.902,0.905,0.395,0.392,1.75,0.776,-0.461,-0.594
TCGAGGAGGTTAGGGGCATTCAGAATGGCGTCGA,1.36,0.847,0.702,0.518,1.22,1.34,0.547,1.07
ATATCTAGGTAAAGATAGTTCAGTGAATGCAAAT,0.985,0.606,0.877,0.0845,0.518,0.642,-0.33,0.327
CCTAGGAGGCCAATCTGGGTCACTCAAGGCTTGA,2.69,1.66,2.12,-0.07,1.19,4.21,0.462,0.0459
TCATATAGGTAAATGCTAGGTGAAAATCCGATCT,0.208,0.578,0.633,1.54,0.795,1.24,0.427,0.374
TAGCCTAGGTCAGATAGGGCCAGTATACGCTATA,1.93,2.8,3.74,-0.288,1.41,4.03,0.0301,-0.0363
CGAACTAGGTCATCCAGGACAGGGAATACATTGA,2.82,3.79,4.29,2.17,2.65,3.52,1.93,1.73

Sequence,PBM binding z-score [1],PBM binding z-score [2],PBM binding z-score [3],PBM binding z-score [4],PBM binding z-score [5],PBM binding z-score [6],PBM binding z-score [7],PBM binding z-score [8]
CGTCCAAGGTCAGCAGGTCAGTGATAGCGACGTG,5.02,6.25,7.22,2.59,5.26,3.84,2.31,1.75
CGTCCAAGGTCAGCAGGTCAGCGAAAGCGACGTG,5.14,6.69,7.16,2.52,5.67,4.07,2.74,1.83
GATACAGGGTCAGCTAGACGCCAGAGTATGGAAA,2.32,4.41,4.12,0.957,4.21,2.43,0.221,0.722
CCTTACGGGTTAAGGTTATAGCACGGGTGGTACG,1.42,1.43,0.999,-0.691,2.18,2.64,1.75,0.766
GATACAGGGTCAAGGCCAGGGTACGCGTATTGAT,3.96,5.8,4.85,2.61,5.97,3.95,1.51,2.65
AGAACGAGGGCAATGAGTCGATAGCACGGGTGGC,0.763,1.02,1.4,1.75,0.683,0.527,-0.542,1.17
ACAGACAGGTGATGAGGGTAACTCAGGCTATCAT,0.681,0.294,0.502,-0.49,0.588,2.72,0.561,-0.088
CCGAGTAGGTTATGGGGCAATCAGGCAACGGTGA,1.16,0.738,0.689,-0.315,0.867,0.602,0.263,0.0803
ACAGACAGGTGAGTGAAGGTAACCCAGCTGGACG,0.564,0.107,0.469,-0.852,0.562,1.63,0.00911,-0.164
ATACCAAGGTGATCGTGAGGTCTTTGATACTAAC,0.992,0.797,0.392,0.0771,0.435,2.38,1.65,0.438
TTTTGTAGATCAAGCAGGTTAAGAAAGCCTGAGT,0.054,-0.111,-0.119,-0.757,0.19,0.502,-0.555,0.443
CTGGAAAGGTCGGTTGAGGTGAGTATACGGATAA,2.18,2.53,2.93,1.05,2.18,4.88,1.56,0.437
ATATTTAGGTTATCGGGTCATTCAGTTTGCGCAT,3.44,3.54,2.82,1.92,3.57,3.62,3.93,4.95
CGAACTAGGTCAAGGACACTGAATCTCCGCACGC,3.08,3.94,4.67,1.55,2.66,3.49,3.04,0.782
CCGACTGGGGCATAAGGTTATCATAAGCCAGCCC,1.53,1.8,0.973,-0.174,1.14,1.78,0.629,0.13
CCTACTGGTCCAAAAAGGTCATTGATGCCGATAA,4.58,4.42,4.17,1.56,4.74,3.35,1.18,3.81
GCTATTTGTTGAAAGGGCAACCGAATGATTCTCG,2.2,1.01,1.26,1.28,0.98,0.638,0.181,0.657
ATCTCTAGGTAAAAGTTCAGTGACTCCCGAGGAT,2.46,2.04,2.16,0.624,1.75,1.32,0.142,1.69
ATCTCTAGGTAACAACTTCAGTGAAAGAGAGGAC,0.514,0.787,0.752,-0.232,0.536,1.14,0.654,0.576
